# Screening results from PubChem BioAssay.
# TEAD-YAP block: TEAD-YAP interaction inhibition; AID 1259422; HEK-TIYL cells, TEAD-Gal4/YAP UAS-luciferase luminescence; inhibition, % at 9.12 µM; actives 1.4% (n = 640,000); in the data active means inhibition above about 32%
# GPR151 ag: human GPR151 activation | PathHunter beta-arrestin GPR151 cells, luminescence | activation, % at 11.2 µM | Q8TDV0 | actives 1% (n = 650,000); in the data active means activation above about 4.9%
# Target sequence (Q8TDV0 whole entry, looked up): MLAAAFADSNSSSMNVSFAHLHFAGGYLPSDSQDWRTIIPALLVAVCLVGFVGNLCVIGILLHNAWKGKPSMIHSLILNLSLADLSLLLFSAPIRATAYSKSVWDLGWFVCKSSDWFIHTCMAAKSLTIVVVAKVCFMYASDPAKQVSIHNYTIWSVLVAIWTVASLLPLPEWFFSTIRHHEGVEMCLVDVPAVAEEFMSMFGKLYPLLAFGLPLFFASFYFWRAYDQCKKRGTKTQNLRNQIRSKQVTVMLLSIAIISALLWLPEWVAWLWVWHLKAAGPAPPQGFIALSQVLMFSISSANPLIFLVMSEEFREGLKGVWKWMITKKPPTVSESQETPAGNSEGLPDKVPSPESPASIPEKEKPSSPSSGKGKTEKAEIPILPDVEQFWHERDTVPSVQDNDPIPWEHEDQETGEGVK
# MITF inh: blocks human microphthalmia-associated transcription factor; AlphaScreen MITF homodimerization, bead proximity signal; actives 0.91% (n = 650,000); inhibition, % at 2.6 µM; in the data active means inhibition above about 50%
# FBW7 activator: human FBW7 E3 ligase activation, primary screen; Q969H0; AlphaScreen FBW7–phospho-cyclin E peptide binding, activator screen; normalized activity (activation), % at 26.1 µM; actives 0.13% (n = 650,000); AID 1259310; in the data active means normalized activity above about 1.9%;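 further: purified mutant Fbw7 with reduced substrate affinity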
# MITF confirm: human MITF inhibition, confirmation | shares compounds with MITF inh | inhibition, % at 2.6 µM | actives 16% (n = 4,700) | AlphaScreen MITF homodimerization, biotin/His-MITF beads;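 active means inhibition above a cutoff derived from the DMSO control wells, cut at about 28% in these data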;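 further: inhibitors lower the bead chemiluminescence by keeping MITF from dimerizing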
# AS interf ctr: counter-screen: compounds optically interfering with AlphaScreen | shares compounds with MITF inh | LysRS AlphaScreen counterscreen, signal interference, triplicate | inhibition, % at 2.6 µM | actives 7.6% (n = 4,700) | AID 1259376;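 active means inhibition above a cutoff derived from the DMSO control wells, cut at about 30% in these data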
# Hits are given with their value; i = inactive; nt = no result shown. This is a sample that favours compounds with a hit; in the whole collection about 3.5% have one here.
SMILES,TEAD-YAP block,GPR151 ag,MITF inh,FBW7 activator,MITF confirm,AS interf ctr
Cc1ccc2oc(-c3cccc(NC(=O)COc4ccc(C(C)C)cc4)c3)nc2c1,i,i,i,i,nt,nt
COc1ccc(CN2CCN(Cc3ccc(C(F)(F)F)cc3)CC2)c(OC)c1OC,i,i,78,i,i,i
CC1CCCC(NCc2c(C(=O)O)n(C)c3ccccc23)C1C (configuration not stated),i,i,i,i,nt,nt
COc1cccc(CN2CCN(C3CCCC(C)C3)CC2)c1OC (configuration not stated),i,i,70,i,i,i
COc1ccc(-c2nc3c(NCc4ccccc4)ncnc3n2C(C)C)cc1,i,i,i,i,nt,nt
C=CCNC(=O)c1ccc(C)nc1NCc1cccnc1,i,i,i,1.9,nt,nt
Cc1csc(NC(=O)CSc2nnc(-c3cccnc3)n2-c2cccc(C)c2C)n1,i,i,i,i,nt,nt
COc1ccc(CCNCCN2CCOCC2)cc1,i,i,84.0,i,i,i
C[C@H]1NC(=O)[C@@H]2C[C@H](NC(=O)NC3CCCCC3)CN2C1=O,i,i,i,i,nt,nt
CCOC(=O)C1CCN(c2nc3cc(Br)ccc3s2)CC1,i,i,i,i,nt,nt
c1ccc(CN2CCC(Nc3nc(N4CCC(N5CCOCC5)CC4)nc4c3ncn4-c3ccsc3)CC2)cc1,i,i,i,i,nt,nt
O=C(c1ccc(C(=O)N2CCN(c3ccccc3)CC2)cc1)N1CCN(c2ccccc2)CC1,i,i,i,i,nt,nt
COc1cc(/C=C2/NC(=O)NC2=O)ccc1OCc1cccc(C(=O)O)c1,i,i,i,i,nt,nt
C/C(=N/OC(=O)C1CC12CCC2)c1ccccc1 (configuration not stated),i,i,i,i,nt,nt
Cc1cc(OCCOCCN2CCOCC2)cc(C(C)C)c1,i,i,65,i,i,i
COc1ccc(OC)c(NS(=O)(=O)c2ccc([N+](=O)[O-])cc2)c1,i,i,i,i,nt,nt
O=S(=O)(c1ccccc1)N1CCC(N2CCCCCC2)CC1,i,i,i,i,nt,nt
CS(=O)(=O)c1ccc(N2CCCC(C(F)(F)F)C2)c([N+](=O)[O-])c1 (configuration not stated),i,i,i,i,nt,nt
O=C(COc1cccnc1[N+](=O)[O-])Nc1ccccc1F,i,i,i,i,nt,nt
CCCn1c(-c2ccc(OC)cc2)nc2c(c(=O)c3ccccc3n2C)c1=O,i,i,90.0,i,i,i
CN1CCN(Cc2cc([N+](=O)[O-])c(O)c3ncccc23)CC1,i,i,97,i,105,101
CC(=O)c1ccc(NC(=O)COc2cc(C)ccc2C(C)C)cc1,i,i,i,i,nt,nt
O=C1N=C(N2CCOCC2)S/C1=C\c1ccc(F)cc1,i,i,i,i,nt,nt
CSc1ccc(CN2CCN(CC3CC4C=CC3C4)CC2)cc1 (configuration not stated),i,i,62,i,i,i
O=C1N[C@H](Cc2ccccc2)C(=O)N2CCN(C(=O)c3ccccc3)C[C@H]12,i,i,i,i,nt,nt
SMILES,TEAD-YAP block,GPR151 ag,MITF inh,FBW7 activator,MITF confirm,AS interf ctr
COc1ccc(CN2CCN(Cc3ccc4c(c3)OCO4)CC2)cc1OC,i,i,82,i,i,i
Cc1occc1C(=O)N/N=C/C1CC=CCC1 (configuration not stated),i,i,81,i,i,i
COc1cccc(CNC(=O)c2cc3ccc(-c4ccncc4)cc3[nH]2)c1,i,i,i,i,nt,nt
N#Cc1ccccc1NC(=O)c1ccc(S(=O)(=O)N2CCOCC2)cc1,i,i,55,i,i,i
NS(=O)(=O)c1ccc(CNc2ccc3ncc(-c4cccc(C(=O)O)c4)n3n2)cc1,i,i,69,i,i,i
O=C(Cn1cc([N+](=O)[O-])ccc1=O)N1CCCCCC1,i,i,i,i,nt,nt
CC(C)c1cccc(OCCOCCNCCN)c1,i,i,51,i,i,i
CCOc1ccc(CNC(=O)CN2C(=O)C(CC)Sc3ccccc32)cc1OC (configuration not stated),i,i,50.8,i,i,i
COc1ccc(S(=O)(=O)CCC(=O)Nc2nc3ccc(OC)cc3s2)cc1,i,i,54,i,28,i
O=C(CN1CCN(CC(=O)c2ccco2)CC1)Nc1ccccc1F,i,i,66.4,i,i,i
CCN(CC)CCCOc1ccc2ccccc2c1,i,i,66.3,i,i,i
O=C(COC(=O)c1c(F)cccc1F)Nc1ncc(Cl)cc1Cl,i,i,i,i,nt,nt
CCOC(=O)c1ccc(NC(=O)CCOc2ccccc2)cc1,i,i,74.6,i,i,i
CC(=O)Nc1ccc(NC(=O)CSc2nnc(-c3ccncc3)n2C)cc1,i,i,i,i,nt,nt
CCOc1ccccc1N1C(=O)NC(=O)/C(=C/c2ccc(OC)c(Br)c2)C1=O,i,i,i,i,nt,nt
Nc1ccc(NC(=O)c2nc[nH]c2C(=O)O)cc1,i,i,85.5,i,nt,nt
CCC(=O)N(/C=C1\Sc2ccccc2C1=O)c1ccccc1,i,i,i,i,nt,nt
CCOC(=O)c1cnc2ccccc2c1Nc1ccc(C)c(C)c1,i,i,54,i,i,i
Cc1cccc(C)c1OCCCCN1CCNCC1,i,i,64,i,i,i
Clc1ccc(COc2ccccc2CNn2cnnc2)cc1,i,i,i,i,nt,nt
CN(C)c1ccc(C(=O)OCC(=O)N2CC3(C)CC2CC(C)(C)C3)cc1 (configuration not stated),i,i,i,i,nt,nt
CCC[C@@H]1NC(=O)[C@H]2CN(Cc3cnn(-c4cccc(F)c4)c3)CCN2C1=O,i,i,i,i,nt,nt
CCN(CC)S(=O)(=O)c1ccc(Cl)c(C(=O)Oc2cccc(NC(=O)c3ccccc3Cl)c2)c1,i,i,i,i,nt,nt
CC(=O)Nc1ccc(CN(CCN(C)C)Cc2ccccc2)cc1,i,i,59,i,i,i
CCOC(=O)C(=O)Nc1sc(C(=O)N2CCOCC2)c(C)c1C#N,i,i,71.4,i,i,i
SMILES,TEAD-YAP block,GPR151 ag,MITF inh,FBW7 activator,MITF confirm,AS interf ctr
CCOc1ccc(CN(C)CCc2ccccn2)cc1,i,i,88,i,i,i
O=C(CCCOc1ccc(Cl)cc1Cl)Nc1ncn[nH]1,i,i,i,i,nt,nt
COCCn1c(SCC#N)nnc1-c1ccccc1,i,i,65,i,i,i
CCC(C)NC(=O)CSc1nc2nc(C)c(Cc3c(F)cccc3Cl)c(C)n2n1 (configuration not stated),i,i,i,i,nt,nt
Cc1ccc2c(Cl)c(C(=O)NCc3ccncc3)sc2c1,i,i,70,i,i,i
CS(=O)(=O)N(CC(=O)N1CCN(c2ccccc2F)CC1)Cc1ccc(Cl)cc1,i,i,i,i,nt,nt
C=CCc1ccccc1OCCOCCNCCCOC,i,i,58.0,i,i,i
Cn1ncc(-c2ccnc(Nc3ccc(N4CCOCC4)cc3)c2)c1Nc1ccccc1,i,i,i,i,nt,nt
COC(=O)C1=C(C)Nc2ncnn2C1c1cc(Br)c(O)c(OC)c1 (configuration not stated),i,i,i,i,nt,nt
COc1ccccc1CN1CCN(S(=O)(=O)c2ccccc2)CC1,i,i,63,i,i,i
COc1ccc(-c2cc(F)cc3c2OC(CNC(=O)C2Cc4ccccc4CN2C)C3)nn1 (configuration not stated),i,i,i,i,nt,nt
